Among the data in PubChem BioAssay AID1159506 (National Center for Advancing Translational Sciences (NCATS), 2015) are seed-corrected z-score values, retold here.

The full ranking holds about 59,000 sequences; the median of the read-out is about -0.00055, and the lowest 2% start at about -2. Many of the other results were omitted from the sample, so the lowest values are more common in it than they were.

The nature of the experiment: Identification of proteins required for the processing of the EWS-FLI1 nascent transcript.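 Note: robust z of luciferase light less the median z of siRNAs with the same seed.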 The conditions noted are these: TC32 Ewing sarcoma NR0B1-luc vs CMV-luc (EWS-FLI1 target promoter against control promoter), 48 h; screened at 20 nM (by protocol). Put shortly:
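Parallel TC32-NR0B1-luc and TC32-CMV-luc reverse transfections with 20 nM siRNA in RPMI-1640/10% FBS, luciferase measured 48 h later. Seed-adjusted z-scores from normalized, z-score-MAD transformed data; AllStars negative and siGL4 controls on each plate.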
For ACAAUAAUUAAGACAUUGC against OR4K1, the seed-corrected z-score was 0.433.

UAAGCUGCGUGUUUUUAUC against TRIM14: the seed-corrected z-score was -2.45.

For the sequence UCGUACUUUAAAGAUGUCC against CR1, the seed-corrected z-score was -0.43.

As to UCUUCUAUCUUGCACAUUG against NLRP9, the seed-corrected z-score is 0.587.

In the case of UGACUAAGAACUGUAUCCC against CC2D2B, the seed-corrected z-score is -2.16.

In turn, UGCUUGCGAACAAACAGCC against SCD5 returned a seed-corrected z-score of 0.624.

On to AUGGAUUCUUCAAUCGUCC against SMARCAD1, for which the seed-corrected z-score came to 0.8.

UGUUCAGUUGCUAAAAUGG against KLRC1 came in with a seed-corrected z-score of 0.773.

In turn, UUUUAUAGAGGGAUAUUCG against NPC2 registered a seed-corrected z-score of 1.05.

UCUUCGUCUGGGUCGUUUG against SIGLEC6 returned a seed-corrected z-score of -0.384.

AUAGCAGUCAACAUCGUAG against TMED3: the seed-corrected z-score was -2.8.

UAACUAGUUUUCUUGUCCC against CARD6 yielded a seed-corrected z-score of 0.329.

The sequence UCAGCUCGGAUUUCACGGC against SHISA7 gave a seed-corrected z-score of 0.404.

UUCCUGACGAGGUACACUG against GAS2L2 yielded a seed-corrected z-score of 0.821.

The sequence UAGGUUACGUGUCCAGAGG against NR2F6 displayed a seed-corrected z-score of -0.85.

On to UCUGUGAGGAAUGCUGUCC against RFT1, for which the seed-corrected z-score was -2.48.

UUCAUGACAGUGACGAUGC against ITPR3 displayed a seed-corrected z-score of -0.0506.

Regarding UGGGCUUGUAGAAGUGUCU against DGAT1, the seed-corrected z-score came out at -0.22.

UCAUAAGUCAGGGUAUGCC against MPTX1 displayed a seed-corrected z-score of -3.31.

As to UGCCUGUAAAGCCGUCUCC against LINC00705, the seed-corrected z-score worked out at -0.731.

In turn, AAUCUAACAAAUGAAGGUG against EIF2A displayed a seed-corrected z-score of 0.719.

Sequence UUAUUGCAGAUCUGGAUCC against CYP2C9 displayed a seed-corrected z-score of -2.3.

With UUCAUGUCCACGUUGACCA against PLCD3, the seed-corrected z-score was -0.387.

AAGUGGAACACUCAAGUCC against ZNF471 returned a seed-corrected z-score of -1.03.

In the case of UGAGAUUUCUAUGUAACAC against SS18L2, the seed-corrected z-score is 0.356.

Sequence UAUGCUGUCGGAUGAGUCC against ATF1 came in with a seed-corrected z-score of 0.345.

In the case of UUAACAACUUUAGUCCUGC against EFHC1, the seed-corrected z-score was 0.0527.

UAUAUGUCCGGGCGUGUUC against MAPK11 showed a seed-corrected z-score of 0.187.

Consider ACUGCUUACACUCACAUGG against ZNF490, for which the seed-corrected z-score was -4.22.

Regarding UUAUUGAUGCGUUGAUUUG against CCDC88C, the seed-corrected z-score is 0.00274.

For UACGCUCCAACCAUCAUAG against KIAA0368, the seed-corrected z-score is -0.0559.

The sequence UGCAUUUCUAUAUUCAACC against TLE4 showed a seed-corrected z-score of -0.442.

UUAAUUGCAUUUGCAGACC against CCDC171 registered a seed-corrected z-score of 0.492.

AUAGGGUAUAGCUCCAGUC against CIART returned a seed-corrected z-score of 1.2.

The sequence UUAGUCCAGAGGUUUCAUC against PCAT18 had a seed-corrected z-score of -0.77.

In turn, ACAGGGACUUGAACUGGGC against IFNL3 showed a seed-corrected z-score of -2.31.

The sequence UUCUCAUCAAACUCUACAC against OLFML3 registered a seed-corrected z-score of 0.213.

As for UUUAAGGGUAUUACGAGUG against GGPS1, the seed-corrected z-score was 0.153.

In turn, UGAAACACCAUUAAAACGG against TDG came in with a seed-corrected z-score of 0.355.

On to UCAUUUCGCACAGCUUCCU against RARG, for which the seed-corrected z-score was 0.369.

Sequence UAUAAGAAAUGGUUUUGUC against OR6C6 returned a seed-corrected z-score of 0.719.

UGGAGAGUAUGGGUAGUCG against CDC34: the seed-corrected z-score was -1.87.

The sequence UUCUCGAUCAAGAGCAUCC against SPEF2 yielded a seed-corrected z-score of -12.2.

UCUGUUUCAUUUACUUUGC against PRSS44 displayed a seed-corrected z-score of 0.238.

Sequence AAUUCCAGAAUUACAGGCU against PRAC1 gave a seed-corrected z-score of -0.113.

The sequence UCCACUAUUACAACAGCCC against SFPQ returned a seed-corrected z-score of -2.65.

As to AUCUUGGUCACUGGAGGCG against SFRP5, the seed-corrected z-score was -3.64.

For the sequence UUGGAAGUCACAGUCAUCC against CST7, the seed-corrected z-score was -0.103.

Regarding AUUCUCGUCAGUGAGCUCC against POLR2C, the seed-corrected z-score was -0.262.

On to UGUAUAGAAAAAUUCACGC against CRY1, for which the seed-corrected z-score stood at 0.235.

In turn, UCCUGAUCUAUCCAUAGGC against IFITM3 yielded a seed-corrected z-score of -0.0222.

As to UUUUCUAAUAUGCUAACUG against BMP8A, the seed-corrected z-score was -0.422.

In turn, AACUGAUUAAAAUCAGAGG against PIGG showed a seed-corrected z-score of 0.269.

UGUACAGAGAGGGCAUGUG against BAIAP2L2 registered a seed-corrected z-score of -1.82.

UUCGCUGACUCUGUAACCC against CACNB4 had a seed-corrected z-score of -0.0786.

For the sequence UGUCAAACUGGUGCUGUUG against NAGLU, the seed-corrected z-score is -0.208.

The sequence AUCUGGUUUACGGUUAUUC against MEF2C showed a seed-corrected z-score of -2.53.

Sequence UACAUGGUAAUAACUUUUC against MARCKS gave a seed-corrected z-score of -0.217.

On to UAAUAUAUUGUCCAUUUAC against OSTC, for which the seed-corrected z-score amounted to 0.401.

Sequence UUUAUCCCGAAGGAGGUUC against CAB39L had a seed-corrected z-score of -2.55.

UACGUGUUGAUUUGUCAGC against ANKZF1 gave a seed-corrected z-score of 0.382.

UCUCUGAAGAGUACAGGAG against PTOV1 had a seed-corrected z-score of 0.398.

As for UACAGGGCAAUGAACAGGG against FGR, the seed-corrected z-score was 0.274.

UUAACAUGCAAGAAAUGUC against SPO11: the seed-corrected z-score was 2.19.

As for ACAAUGGCAUCUUGUGGGC against CORT, the seed-corrected z-score turned out to be 0.108.

With AUGGUCUUGCCAUCUACCG against RABL2A, the seed-corrected z-score is -2.05.
